# Screening data (PubChem BioAssay)
# PABP polyA inh: PABP-poly(A) binding inhibition | P11940 | PABP-poly(A) RNA binding, fluorescence polarization | calls only at 35 µM | 1% of 290,000 active | AID 2014;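 note: calls also rest on retests at 20 µM and on dose response follow-up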
# PHOSPHO1 block: PHOSPHO1 (human) inhibition; Q8TCT1; recombinant PHOSPHO1, absorbance phosphatase assay; inhibition, % at 13.3 µM; 1.1% of 290,000 active; in the data active = inhibition above about 60%
# Target sequence (Q8TCT1 whole entry, looked up): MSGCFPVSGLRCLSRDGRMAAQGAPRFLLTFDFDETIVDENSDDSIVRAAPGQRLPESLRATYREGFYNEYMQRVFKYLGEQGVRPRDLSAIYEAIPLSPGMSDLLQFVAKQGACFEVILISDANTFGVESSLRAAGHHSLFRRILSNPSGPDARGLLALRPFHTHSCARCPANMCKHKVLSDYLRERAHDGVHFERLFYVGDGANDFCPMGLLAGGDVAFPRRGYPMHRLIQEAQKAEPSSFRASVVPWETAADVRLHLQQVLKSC
# eIF4H FP inh: inhibitors of RNA binding by human eIF4H; Q15056; eIF4H fluorescence polarization binding assay; inhibition, % at 35 µM; 0.94% of 290,000 active; AID 2012;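 note: calls also rest on retests at 20 µM and on dose response follow-up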
# PABP1 MLLE inh: blocks PAM2 peptide binding to the PABP1 MLLE domain | P11940 | GST-MLLE / FITC-PAM2 fluorescence polarization | inhibition, % at 20 µM | 0.36% of 360,000 active; in the data active = inhibition above about 35%, passing the limit was not always enough;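 note: plate controls were DMSO wells with GST-MLLE for no effect and wells lacking GST-MLLE protein for full effect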
# HMGR II inh: blocks class II HMG-CoA reductase of Enterococcus faecalis. 0.41% of 190,000 active. purified E. faecalis HMGR, NADPH absorbance 340 nm kinetic. AID 1066. inhibition, % at 10 µM;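 active = inhibition above a set limit, the median over all tested compounds plus 3 SD, cut at about 9.5% in these data; inconclusive = no clear call, values can overlap the other calls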;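 note: enzyme runs in reverse so mevalonate oxidation gives rising NADPH absorbance; 0% = complete reaction with DMSO and 100% = background rate lacking mevalonate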
# * = called active by the depositor; i = inactive; ? = inconclusive; · = no result given; + = active, no number. An excerpt weighted towards active compounds, which were near 2.4% of everything screened. Unless noted, the rule behind the calls is not given here.
SMILES,PABP polyA inh,PHOSPHO1 block,eIF4H FP inh,PABP1 MLLE inh,HMGR II inh
O=C(CC1(CC(=O)N2CCOCC2)CCCC1)Nc1ccc(F)cc1,·,·,·,2,·
CS(=O)(=O)N1CCc2cc(S(=O)(=O)N3CCCCC3)ccc21,i,-33,1,13,16*
CCn1c(SCC(=O)c2cc(C)n(CC3CCCO3)c2C)nc2ccccc21 (configuration not stated),i,73*,34,-86,-5
Cc1ccc(OCCC(=O)OC(C)C(=O)Nc2c(C)n(C)n(-c3ccccc3)c2=O)cc1 (configuration not stated),·,·,·,10,·
Cc1cc(C)n(CC(=O)N/N=C/c2ccc(C)o2)n1,i,62*,2,-5,-5
COCCCNC(=O)Cn1cc(/C=C(\C#N)C(=O)NC2CC2)c2ccccc21,i,40,-7,9,·
Cc1ncc(C[n+]2csc(CCOC(=O)C34CC5CC(CC(C5)C3)C4)c2C)c(N)n1,i,-19,19,27,-13
CCn1ccnc1[C@@H]1C[C@H]2CN(c3ccccc3OC)C(=O)[C@]23CCCN13,i,31,-2,1,-2
COc1ccc(OC)c2sc(N(CCCN(C)C)C(=O)CCS(=O)(=O)c3ccccc3)nc12,·,·,·,43*,·
Cc1ccc(N(C(=O)Nc2ccccc2)C2=NCCC2)cc1,+,16,88*,10,·
CCCc1cc(=O)[nH]c(SCC(=O)N2CCN(S(=O)(=O)c3ccc(Cl)cc3)CC2)n1,i,6,56*,10,-6
O=C(CSc1nnc(Nc2ccccc2F)s1)NCc1ccco1,i,87*,42,-57,-3
O=C(NNC(=S)Nc1ccc(Br)cc1Cl)c1ccncc1,i,-4,16,47*,0
CCOC(=O)C1=C(O)/C(=C/c2ccc(CNC(=O)C(=O)Nc3ccc(C)cc3)o2)N=C1C,i,22,103*,-17,3
CC(=O)Nc1ccc(S(=O)(=O)Nc2cccc(-n3cnnn3)c2)cc1,i,33,2,-5,·
O=C1NC(=S)N/C1=C/c1ccc2c(c1)OCO2,+,25,56,-24,·
O=C1NC(=O)C2(CCCC2c2ccccc2)N1 (configuration not stated),·,·,·,-10,·
CCOC(=O)C1(Cc2ccccc2)CCCN(Cc2ccncc2)C1 (configuration not stated),i,1,9,0,-1
CC1C(=O)N2CCCc3cc(S(=O)(=O)N4CCC(C(N)=O)CC4)cc1c32 (configuration not stated),i,2,0,18,·
O=C(O)c1ccc(NC2=C(Cl)C(=O)c3ccccc3C2=O)cc1,i,58,-4,47*,·
COC(C(=O)Nc1cccc([N+](=O)[O-])c1)c1ccccc1 (configuration not stated),i,21,-3,23,0
CCCCN1C(=O)/C(=C2\SC(N3CCCCC3)=NC2=O)c2ccccc21,i,29,-8,40*,-10
CCOC(=O)c1c(NC(=O)CSc2nnc(Cc3ccccc3)o2)sc(C(C)=O)c1C,i,-20,3,-10,3
CC1CCCCN1CC(=O)Nc1sc2c(c1C#N)CCC2 (configuration not stated),+,8,69*,-10,-3
Cc1ccc(N2C(=N)/C(=C3/Nc4ccccc4S3)C(c3ccccc3)C2=O)cc1 (configuration not stated),+,-4,84*,4,-4
SMILES,PABP polyA inh,PHOSPHO1 block,eIF4H FP inh,PABP1 MLLE inh,HMGR II inh
O=C1C(Br)=Cc2cccc3cccc1c23,?,18,?,83,·
O=C(CCl)Nc1cccc2ncccc12,+,9,104*,14,1
CCN(CC)c1ccc(NC(=O)COc2ccc(C)cc2)cc1,i,81*,3,-4,·
O=C(CSc1ccsc1[N+](=O)[O-])Nc1cc(F)ccc1F,i,27,94,-7,0
CC(=O)N1CCN(c2nc(-c3ccco3)c3c(c2C#N)CC(C)(C)SC3)CC1,?,86*,?,3,0
CCOc1ccccc1NC1=C(OC)C(=O)C(Nc2ccccc2OCC)=C(OC)C1=O,·,·,·,11,·
CCc1nnc(NC(=O)CSc2nnc(Cc3ccccc3)o2)s1,i,-64,-5,-7,-5
COc1ccc(S(=O)(=O)c2c(O)cc(C)c(NS(=O)(=O)c3ccccc3)c2C)cc1,i,32,8,-11,·
Cc1ccc(CCC(=O)Nc2ccccc2C(=O)O)o1,i,44,-9,-5,·
CCCC[n+]1ccn(-c2nc3ccccc3nc2[N-]S(=O)(=O)c2ccccc2)c1,i,-8,3,13,1
c1cnc2ccc(-c3ccc4ncccc4c3)cc2c1,i,25,4,11,·
